A1 inh = inhibitors of the anti-apoptotic protein A1, read as caspase activation. actives 0.066% (n = 330,000). MEF A1-2A-BIM cells, Caspase-Glo 3/7 luminescence, 3 h; percent of clofoctol response, vehicle zero. caspase activation, % (no concentration beside the values);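 active means over half of replicate activation scores above 10%, or exactly half above 10 with the replicate mean above 10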
DYRK1A inh = blocks rat Dyrk1A kinase activity; ADP-Glo luminescence, NFATc1 peptide; actives 0.43% (n = 310,000); AID 504441; Q63470; inhibition, % at 12.5 µM; in the data active means inhibition above about 50%;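 further: plate controls were vehicle with enzyme for no effect and no enzyme for full effect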
dFosB act-1 = mouse delta FosB homodimer activation | P13346 | actives 0.99% (n = 340,000) | activation, % at 25 µM | purified delta FosB, TAMRA-CDK5 oligo fluorescence polarization; percent of positive-control signal above neutral wells;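 active means mean activation above about 17%, with every replicate also reaching it, limit read from the data, passing the limit was not always enough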
B2AR ag = human beta-2 adrenergic receptor agonism by FAP; P07550; Am2.2-beta2AR cells, FAP receptor internalization, flow cytometry; response, % (test concentration not listed); actives 0.43% (n = 340,000);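 active means response above a set limit, near 3 SD of response in nonfluorescent compounds, cut at about 42% in these data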
Target sequence (P07550 whole entry, looked up): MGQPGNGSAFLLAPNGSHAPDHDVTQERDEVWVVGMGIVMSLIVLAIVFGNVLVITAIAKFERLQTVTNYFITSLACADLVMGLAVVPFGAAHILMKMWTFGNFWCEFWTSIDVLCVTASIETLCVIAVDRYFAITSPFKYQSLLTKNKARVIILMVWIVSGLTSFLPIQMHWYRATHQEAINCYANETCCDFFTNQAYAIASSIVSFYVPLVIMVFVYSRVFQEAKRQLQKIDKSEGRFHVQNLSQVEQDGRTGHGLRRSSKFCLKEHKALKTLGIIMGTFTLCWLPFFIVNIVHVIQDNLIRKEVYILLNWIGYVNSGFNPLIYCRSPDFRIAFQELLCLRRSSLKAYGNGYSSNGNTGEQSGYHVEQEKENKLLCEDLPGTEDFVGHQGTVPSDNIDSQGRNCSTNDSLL
dFosB act-2 = delta FosB (mouse) homodimer activation; shares compounds with dFosB act-1; purified delta FosB, TAMRA-CDK5 oligo fluorescence polarization; normalised: neutral wells 0, positive control 100; activation, % at 24.9 µM; 2,400 tested, under 10 active;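 active means highest replicate activation at or above 34% and every replicate reaching that threshold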;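 further: higher polarization means more probe DNA bound by delta FosB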
* marks the source's active call; other numbers are inactive results; u = inconclusive; x = no result shown. The list is not random: actives were taken first. Their share in the collection is about 1.6%.

SMILES | A1 inh | DYRK1A inh | dFosB act-1 | B2AR ag | dFosB act-2
COc1ccc2cc(OCC(=O)NNC(=O)Nc3ccc(C(C)=O)cc3)ccc2c1 | 1 | -9 | 99* | -2 | 5
Cc1ccc(C2=NN(C(=O)c3cccs3)C(c3ccccc3O)C2)cc1 (stereo not drawn) | -1 | -6 | 9 | -10 | x
O=C(NC1=NCCS1)c1cc(-c2ccc(F)cc2)nc2ccccc12 | -1 | 4 | -22 | -11 | x
O=C(Cc1ccc(Cl)cc1)NNC1CC(=O)N(c2ccc3ccccc3c2)C1=O (stereo not drawn) | 0 | 5 | 32* | -1 | 3
Cc1ccc(C)c(NC(=S)N2CCC(NC(=O)c3ccco3)CC2)c1 | 0 | 15 | -8 | 0 | x
CC(C)c1ccc(NC(=O)C2CC(=O)Nc3nc4ccccc4n32)cc1 (stereo not drawn) | 1 | -9 | 81* | -2 | 5
CCN(C(=O)CSc1nnc(-c2c[nH]c3ccccc23)n1C1CC1)C1CCS(=O)(=O)C1 (stereo not drawn) | 0 | 4 | -1 | 0 | x
O=S(=O)(c1ccc(Br)s1)N1CCN(CCOc2ccccc2)CC1 | 1 | 6 | -6 | 10 | x
CCN(C(=O)COC(=O)COc1ccc2c(c1)CCC2)c1c(N)n(Cc2ccccc2)c(=O)[nH]c1=O | x | 5 | 24* | 6 | -1
CCN(CC)CCn1c2ccccc2c2cnc(N)c(C#N)c21 | 0 | 22 | 62* | -6 | -1
O=C(Nc1nnc(C2CC2)s1)c1cccc(S(=O)(=O)N2CCc3ccccc32)c1 | 1 | -5 | 51* | 1 | 1
COc1ccc(-c2csc3nc(-c4ccccc4)oc(=O)c23)cc1OC | 0 | x | 12 | -3 | x
CC1CN(CC(=O)Nc2nc(-c3ccc(Cl)cc3)cs2)CC(C)O1 (stereo not drawn) | 0 | 2 | -7 | 4 | x
CC(=O)Oc1ccc(C23CC4CC(CC(C4)C2)C3)cc1C(=O)O | 3 | x | x | x | x
C#CCOCCOCCOCCNc1nc(N2CCN(C(=O)[C@H]([C@@H](C)CC)n3cc([C@@H](N)CC(C)C)nn3)CC2)nc(N2CCN(C(=O)[C@H](Cc3cc4ccccc4[nH]3)n3cc([C@@H](N)Cc4ccc(O)cc4)nn3)CC2)n1 | 2 | x | x | x | x
COc1ccc(Cn2c(=O)[nH]c3cc(C(=O)N4CCN(c5ccccc5F)CC4)ccc3c2=O)cc1 | 0 | -1 | 18* | 2 | 5
C#CCOc1nc(Nc2cccc([N+](=O)[O-])c2)nc(OCC#C)n1 | 0 | 4 | 29* | -8 | 2
CCCCCN(C(=O)CCC(=O)OCc1cccc(C(F)(F)F)c1)c1c(N)n(CCCC)c(=O)[nH]c1=O | 1 | -1 | -9 | 0 | x
O=C(CNC(=O)c1ccc2ccccc2c1)OCC(=O)N1CCN(S(=O)(=O)c2ccc3ccccc3c2)CC1 | 2 | -3 | 22* | -4 | -9
O=C(/C=C/c1ccccc1)Nc1ccc(Br)cn1 | -4 | x | 23* | -9 | 2
Cc1cc(NC(=O)CSc2nc(N)c(NC(=O)c3ccc(F)c(F)c3)c(=O)[nH]2)no1 | 0 | 3 | 57* | -1 | 5
COc1ccc(/C=C2\SC(=O)N(CC(=O)Nc3cccc(C)c3)C2=O)cc1O | 2 | 0 | 19* | 8 | x
CCN(CC)CCNC(=O)c1ccc(NC(=O)c2cc(S(=O)(=O)N3CCCCC3)ccc2N2CCOCC2)cc1 | x | x | -18 | 5 | x
S=C(NCCCN1CCN(CCCNC(=S)NC2CCCCC2)CC1)NC1CCCCC1 | x | -1 | -12 | -3 | x
O=C(CSc1nnc2c(n1)[nH]c1ccc(S(=O)(=O)N3CCOCC3)cc12)Nc1ccccc1Cl | 1 | 1 | 26* | 9 | -1
SMILES | A1 inh | DYRK1A inh | dFosB act-1 | B2AR ag | dFosB act-2
COc1ccc(S(=O)(=O)Nc2ccccc2OC)cc1NC(=O)CC1CC2CCC1C2 (stereo not drawn) | 0 | -3 | -11 | 0 | x
Cc1ccc(NC2CCCN(C(=O)c3cn(C)c4ccccc34)C2)cc1C (stereo not drawn) | 1 | -3 | -9 | 11 | x
C/C(=N\Nc1cc(C)nc(NCc2ccccc2)n1)c1ccc([N+](=O)[O-])cc1 | 1 | 1 | 30* | -4 | 1
CCc1ccc2nc(N(CCCN(C)C)C(=O)c3ccc(S(=O)(=O)N4CCCC4)cc3)sc2c1 | 1 | 3 | 7 | 11 | x
Cc1ccc(NC(=O)C2CC(=O)n3ncnc3N2)cc1 (stereo not drawn) | 0 | -6 | -4 | 3 | x
CCCCN(C)CCNC(=S)Nc1ccc2nc(N3CCN(CC)CC3)cc(C)c2c1 | 0 | 17 | u | 13 | x
CN(Cc1ccccc1Cl)C(=O)CCNC(=O)c1ccco1 | x | 11 | 4 | 8 | x
OC(CC(O)c1ccccc1)c1ccccc1 (stereo not drawn) | x | -2 | -2 | 3 | x
O=C(Cn1c(=O)oc2cc(S(=O)(=O)N3CCCC3)ccc21)NC1CCCc2ccccc21 (stereo not drawn) | 0 | 16 | 26* | -1 | 3
CC(=O)c1cc(Cl)ccc1OC(=O)c1ccco1 | 0 | 5 | 3 | -3 | x
CCCCCCCCOC(=O)c1cc([N+](=O)[O-])c(Sc2ncnc3nc[nH]c23)c([N+](=O)[O-])c1 | x | -1 | -17 | 99* | x
N/C(Cc1ccc(Cl)c(Cl)c1)=N\OC(=O)c1ccc(Br)o1 | 1 | -4 | 0 | 5 | x
O=C(/C=C/c1c(F)cccc1Cl)N1CCc2ccccc2C1 | -1 | -2 | -14 | 0 | x
COc1cc(-n2c(=O)c3ccccc3n(Cc3cccc(C)c3)c2=O)cc(OC)c1OC | -1 | -8 | 53* | 4 | 5
COc1ccc(/C=C(\C#N)C(=O)OCC(=O)NCc2ccccc2Cl)cc1 | -1 | 6 | 2 | 1 | x
COC(=O)[C@H](Cc1ccccc1)NC(=O)C1(OC(C)=O)CC(OC(C)=O)C(OC(C)=O)C(OC(C)=O)C1 (stereo partly drawn) | 0 | 4 | -8 | -1 | x
O=Cc1cn(-c2ccccc2)nc1-c1cc2cc(O)ccc2oc1=O | -1 | 0 | 25* | -7 | 3
COc1ccc(/C=C/C(=O)NC(=S)Nc2ccc(S(=O)(=O)N=C(N)N)cc2)cc1OC | 1 | 3 | 63* | 3 | x
O=C(CCCn1c(=S)[nH]c2cc3c(cc2c1=O)OCO3)NCc1cccc(Cl)c1 | 1 | 3 | 9 | 4 | x
N#Cc1ccc(-c2ccc(OCC(=O)NCCc3ccccc3)cc2)cc1 | -1 | -3 | 0 | 0 | x
COc1ccc(C)cc1S(=O)(=O)NCC(c1ccc2c(c1)OCO2)N1CCOCC1 (stereo not drawn) | 0 | 5 | -6 | 1 | x
CSc1nc2sc(-c3ccccc3)cc2c(=O)n1N | -7 | -5 | 65* | -1 | 4
Cc1c(C(=O)O)sc(S(=O)(=O)N2CCN(C(=O)CCc3ccccc3)CC2)c1C(=O)O | x | 13 | -5 | -5 | x
COc1ccc(OC)c(S(=O)(=O)N(C)CC(=O)N2CCCCC2)c1 | 1 | x | 4 | 1 | x
O=C(NC1CC1)C1CCN(C2CCN(C(=O)c3c(F)cccc3Cl)CC2)CC1 | 0 | -2 | 27* | -1 | 2
Cc1ccc(NC(=O)c2cc(-c3ccccc3O)n[nH]2)cc1Cl | 1 | -2 | 41* | 3 | -7
O=C(Nc1ncn[nH]1)c1cc(S(=O)(=O)Nc2cccc(C(F)(F)F)c2)ccc1Cl | 0 | x | 58* | 12 | 1
